“And” between values parts separate entries of the source, which are not always exact repeats. Identical values can stand only once. Results filed as inconclusive are left out. Unmarked numbers belong to inactive results. The source made the active and inactive calls. Calls come from the whole dose curve; as a rule, active = well fitted curve in the direction sought with a large enough effect; inconclusive = small, poorly fitted or top-dose-only effect, or another doubt; inactive = no such curve, though single readings can be large or run the other way. Where a SMILES comes first, the peptide text is derived from it. [ ]: non-standard residue; d: D form. pGlu = O=C1CC[C@@H](C(=O)O)N1
Test: qHTS Assay for Identifying Gametocytocidal Compounds (AID 743244);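 for max response: actives lower the fluorescent signal which means gametocytes are killed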
Details: P. falciparum 3D7 stage III-V gametocytes, alamarBlue, 72 h; max response: stronger effect = lower value
How it was run: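 In this qHTS viability screen, late-stage 3D7 gametocytes are incubated with compound for 72 h, then with alamarBlue for 24 h; reduced resorufin fluorescence marks killing.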
Work on `CC(=O)Nc1ccc(OC(=O)c2ccccc2O)cc1` yielded a max response of -4.48%. `CC(/C=C/C=C(\C)C(=O)O[C@@H]1O[C@H](CO[C@@H]2O[C@H](CO)[C@@H](O)[C@H](O)[C@H]2O)[C@@H](O)[C@H](O)[C@H]1O)=C\C=C\C=C(C)\C=C\C=C(/C)C(=O)O[C@@H]1O[C@H](CO[C@@H]2O[C@H](CO)[C@@H](O)[C@H](O)[C@H]2O)[C@@H](O)[C@H](O)[C@H]1O` showed a max response of 5.1%. Work on `CCCCCc1ccc(C)cc1O` yielded a max response of 3.19%. For `C[C@@H](O)[C@H]1C(=O)N2C(C(=O)[O-])=C(SC3Cn4cnc[n+]4C3)[C@H](C)[C@H]12` (stereo partly drawn), the max response was -4.53%. Work on `O=C1CCC(c2ccccc2)(C2CCN(Cc3ccccc3)CC2)C(=O)N1` (stereo not drawn) yielded a max response of 0.775%. With `CCN(CC)CCC(=O)N1c2ccccc2Sc2ccc(Cl)cc21` the max response was 2.51%. For `CCCCCCCCCCCCCCCCOCCOCCOCCOCCOCCOCCOCCOCCOCCOCCOCCOCCOCCOCCOCCOCCOCCOCCOCCOCCO`, the max response was -3.08%. In the case of `O=C1c2c(O)cccc2[C@H]([C@@H]2O[C@H](CO)[C@@H](O)[C@H](O)[C@H]2O)c2cc(CO)cc(O)c21`, the max response is reported as -5.95% and -4.23%. `O=[n+]1ccn([O-])c2ccccc21` showed a max response of -5.38%. With `O=P(O)(O)OP(=O)(O)O` the max response was 2.77%. In the case of `C[C@H](N)C(=O)N[C@@H](C)P(=O)(O)O`, the max response is reported as 2.87%. `O=c1[nH]c(=O)n([C@H]2C[C@H](O)[C@@H](CO)O2)cc1/C=C/Br` showed a max response of 6.97%. For `NC(Cc1ccccc1)C(=O)O` (stereo not drawn), the max response was 3.95%. `CNCC(O)c1ccc(OC(=O)C(C)(C)C)c(OC(=O)C(C)(C)C)c1` (stereo not drawn) showed a max response of -11.6%. With `Cc1ccc(S(=O)(=O)NC(=O)N[C@@H](C)Cc2ccccc2)cc1` the max response was 23.6%. Work on `CCC(Oc1ccccc1)C(=O)N[C@@H]1C(=O)N2[C@@H]1SC(C)(C)[C@@H]2C(=O)O` (stereo partly drawn) yielded a max response of 14.1%. Work on `CCN(CC)C(=O)[C@]1(c2ccccc2)C[C@@H]1CN` yielded a max response of -1.74%. In the case of `O=C1C2CC3CC1CC(O)(C3)C2`, the max response is reported as 6.58%. `CC[C@H](C)[C@H](NC(=O)[C@H](Cc1ccccc1)NC(=O)[C@H](C)NC(=O)[C@H](CC(=O)O)NC(=O)[C@H](CCCCN)NC(=O)[C@H](CO)NC(=O)[C@@H]1CCCN1C(=O)[C@@H]1CCC(=O)N1)C(=O)NCC(=O)N[C@@H](CC(C)C)C(=O)N[C@@H](CCSC)C(N)=O` ([pGlu]PSKDAFIGLM-NH2) showed a max response of 13.3%. Compound `CO/N=C(\C(=O)N[C@@H]1C(=O)N2C(C(=O)O)=C(CSc3nc(C)c(CC(=O)O)s3)CS[C@H]12)c1csc(N)n1` has a max response of 4.68%. `CC(=O)Nc1ccc(OC(C)=O)cc1` showed a max response of -5.2%. In the case of `CCN1\C(=C/C=C/C=C/c2sc3ccccc3[n+]2CC)Sc2ccccc21`, the Potency is reported as 11.2 µM (active). Compound `CCCCCCCCCCCC(=O)OCC(O)CO` (stereo not drawn) has a max response of 3.54%.

Source: PubChem BioAssay (NCATS)
% is set by controls: 0 for no effect and ±100 for the full control effect; potency is the fitted concentration of half-maximal effect.
